# Measured values from paper PMC5700166.
# Where a chain is given by its changes, count along the chain named.
# Columns and labels:
# Assay in all cases: protein-binding microarray (PBM); PBM: ~300 nM protein, 6 mM HEPES pH 7.8, 80 mM KCl, 0.5 mM EDTA, 0.5 mM EGTA, 6% glycerol, 35 ng/ul poly-dIdC, 1% milk, 1 h, room temperature; Ap Aiptasia and Nv Nematostella (sea anemones) / Co Capsaspora / Aq Amphimedon (sponge) / Dm Drosophila / Hu human; RHD is the Rel homology domain; high values mean tight binding
# Conditions in all cases: dsDNA, one strand shown
# GST-Ap-NF-kB RHD = target: T1, GST-Ap-NF-kB RHD (Exaiptasia pallida (Aiptasia), UniProt A0A913YAJ5 2-422)
# T1 sequence: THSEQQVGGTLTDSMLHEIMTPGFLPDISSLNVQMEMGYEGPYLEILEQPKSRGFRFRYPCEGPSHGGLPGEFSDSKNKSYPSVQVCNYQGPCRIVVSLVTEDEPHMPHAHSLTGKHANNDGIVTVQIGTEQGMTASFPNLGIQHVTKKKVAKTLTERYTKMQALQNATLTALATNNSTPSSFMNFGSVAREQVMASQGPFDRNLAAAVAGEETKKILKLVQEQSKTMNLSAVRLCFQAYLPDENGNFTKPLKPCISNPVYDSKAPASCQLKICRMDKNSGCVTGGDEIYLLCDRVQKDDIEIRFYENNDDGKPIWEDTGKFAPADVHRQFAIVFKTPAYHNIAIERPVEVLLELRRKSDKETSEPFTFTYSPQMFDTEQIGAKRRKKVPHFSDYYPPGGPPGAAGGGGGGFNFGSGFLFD
# [1] = target: T2, GST-Nv-NF-kB (Cys allele) (Nematostella vectensis, UniProt E5G601 2-411)
# T2 sequence: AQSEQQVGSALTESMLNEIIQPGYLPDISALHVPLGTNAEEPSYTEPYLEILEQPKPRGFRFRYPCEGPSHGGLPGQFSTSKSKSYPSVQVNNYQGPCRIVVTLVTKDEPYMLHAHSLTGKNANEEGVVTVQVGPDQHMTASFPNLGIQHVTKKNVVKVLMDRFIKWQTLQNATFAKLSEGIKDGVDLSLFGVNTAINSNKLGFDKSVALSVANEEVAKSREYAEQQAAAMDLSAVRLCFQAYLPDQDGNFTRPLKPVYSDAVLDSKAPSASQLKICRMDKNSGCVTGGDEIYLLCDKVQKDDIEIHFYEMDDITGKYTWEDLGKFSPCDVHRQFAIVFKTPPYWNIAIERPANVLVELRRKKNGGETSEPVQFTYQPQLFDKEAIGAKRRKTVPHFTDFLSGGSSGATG
# [2] = target: T3, GST-Nv-NF-kB (Ser allele) (Nematostella vectensis, UniProt A7UNT2 2-411)
# T3 sequence: T2 sequence with Q21R, C66S, S207N, E215Q, V217A, E225K, A268E, D399E
# GST-Co-NF-kB = target: T4, GST-Co-NF-kB (Capsaspora owczarzaki, UniProt F1ARL5 200-546)
# T4 sequence: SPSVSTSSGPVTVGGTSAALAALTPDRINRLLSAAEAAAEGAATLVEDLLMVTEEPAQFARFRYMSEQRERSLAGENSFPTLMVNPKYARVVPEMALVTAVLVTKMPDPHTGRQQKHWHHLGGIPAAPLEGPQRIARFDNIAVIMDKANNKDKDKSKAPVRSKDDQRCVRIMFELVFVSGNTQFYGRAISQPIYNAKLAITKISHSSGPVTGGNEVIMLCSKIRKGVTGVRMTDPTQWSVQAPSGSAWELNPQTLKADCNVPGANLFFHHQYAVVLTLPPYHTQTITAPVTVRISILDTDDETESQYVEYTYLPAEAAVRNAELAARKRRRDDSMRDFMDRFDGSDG
# GST-Dm-Relish = target: T5, GST-Dm-Relish (Drosophila melanogaster, UniProt Q94527 99-473)
# T5 sequence: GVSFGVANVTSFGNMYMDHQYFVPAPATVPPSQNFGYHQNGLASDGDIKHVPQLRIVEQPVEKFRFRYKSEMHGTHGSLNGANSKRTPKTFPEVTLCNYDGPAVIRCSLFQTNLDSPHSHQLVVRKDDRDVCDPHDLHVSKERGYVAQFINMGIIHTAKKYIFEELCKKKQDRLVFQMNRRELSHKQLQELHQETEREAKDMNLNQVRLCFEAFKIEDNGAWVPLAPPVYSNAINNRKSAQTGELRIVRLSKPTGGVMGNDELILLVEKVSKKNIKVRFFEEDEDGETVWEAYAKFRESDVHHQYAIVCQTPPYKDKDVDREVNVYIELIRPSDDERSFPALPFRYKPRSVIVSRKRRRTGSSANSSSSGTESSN
# GST-Aq-NF-kB = target: T6, GST-Aq-NF-kB (Amphimedon queenslandica, UniProt A9Y5G7 2-389)
# T6 sequence: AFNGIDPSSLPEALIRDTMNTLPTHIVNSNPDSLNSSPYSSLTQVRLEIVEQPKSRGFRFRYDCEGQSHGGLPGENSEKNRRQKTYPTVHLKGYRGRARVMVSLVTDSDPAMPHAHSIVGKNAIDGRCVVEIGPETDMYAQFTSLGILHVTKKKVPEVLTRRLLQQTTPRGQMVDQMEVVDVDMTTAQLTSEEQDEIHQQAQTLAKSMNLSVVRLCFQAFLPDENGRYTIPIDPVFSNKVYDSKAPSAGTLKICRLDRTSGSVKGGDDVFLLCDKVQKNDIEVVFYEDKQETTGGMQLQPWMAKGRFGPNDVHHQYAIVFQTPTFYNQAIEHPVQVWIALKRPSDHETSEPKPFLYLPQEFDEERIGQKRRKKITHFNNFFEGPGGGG
# GST-Hu-p50 = GST-Hu-p50 (Homo sapiens, UniProt P19838 7-356)
# Sequence of GST-Hu-p50 (P19838 7-356): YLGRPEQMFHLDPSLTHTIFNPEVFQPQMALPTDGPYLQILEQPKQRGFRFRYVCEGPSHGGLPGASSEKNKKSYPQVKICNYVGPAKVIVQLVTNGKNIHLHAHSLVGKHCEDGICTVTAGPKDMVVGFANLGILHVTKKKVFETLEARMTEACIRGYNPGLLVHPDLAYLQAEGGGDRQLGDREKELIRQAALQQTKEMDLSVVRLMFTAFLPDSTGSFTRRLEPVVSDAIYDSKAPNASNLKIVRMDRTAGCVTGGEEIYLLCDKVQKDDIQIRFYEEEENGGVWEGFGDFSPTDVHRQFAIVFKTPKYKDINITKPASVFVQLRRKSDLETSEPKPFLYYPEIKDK
Sequence,binding signal (GST-Ap-NF-kB RHD) [z-score],binding signal [1] [z-score],binding signal [2] [z-score],binding signal (GST-Co-NF-kB) [z-score],binding signal (GST-Dm-Relish) [z-score],binding signal (GST-Aq-NF-kB) [z-score],binding signal (GST-Hu-p50) [z-score]
CCGATTAACATCAAAGAAACCCCTGATGTTAATCGGGTCTTGATTCGCTTGACGCTGCTG,6,5.33,5.11,1.95,6.23,5.01,5.25
CCGATTAACATCAAGGGAATTTCTGATGTTAATCGGGTCTTGATTCGCTTGACGCTGCTG,6.34,8.61,8.46,4.25,5.45,7.24,5.75
CCGATTAACATCACAAAATTCCCTGATGTTAATCGGGTCTTGATTCGCTTGACGCTGCTG,5.93,8.61,8.58,5.01,6.16,6.82,6.04
CCGATTAACATCACCCCTTCCCCTGATGTTAATCGGGTCTTGATTCGCTTGACGCTGCTG,4.7,3.88,4.86,5.6,2.5,3.85,3.3
CCGATTAACATCAGCTAATTCCCTGATGTTAATCGGGTCTTGATTCGCTTGACGCTGCTG,1.96,3.33,3.36,1.82,1.18,3.15,2.27
CCGATTAACATCAGGGACCCCCCTGATGTTAATCGGGTCTTGATTCGCTTGACGCTGCTG,8.29,5.59,4.4,2.66,9.78,8.21,5.07
CCGATTAACATCAAATAATACCCTGATGTTAATCGGGTCTTGATTCGCTTGACGCTGCTG,3.69,5.65,5.61,1.91,3.33,6.24,4.35
CCGATTAACATCAACGATTCCCCTGATGTTAATCGGGTCTTGATTCGCTTGACGCTGCTG,5.94,6.55,8.86,6.02,3.74,4.38,5.62
CCGATTAACATCACCTTTTTCCCTGATGTTAATCGGGTCTTGATTCGCTTGACGCTGCTG,3.29,4.53,6.24,5.31,1.92,3.4,4.16
CCGATTAACATCAGGGTAAGTACTGATGTTAATCGGGTCTTGATTCGCTTGACGCTGCTG,2.48,3.05,2.93,1.85,7.08,5.82,2.3
CCGATTAACATCAGAGAACCCCCTGATGTTAATCGGGTCTTGATTCGCTTGACGCTGCTG,7.89,6.19,6.92,2.09,7.55,6.18,6.47
CCGATTAACATCATTTTGGGGACTGATGTTAATCGGGTCTTGATTCGCTTGACGCTGCTG,2.93,3.66,3.16,1.94,1.4,4.11,3.28
CCGATTAACATCAGTACTCCCCATGATGTTAATCGGGTCTTGATTCGCTTGACGCTGCTG,3.64,2.81,2.45,2.88,4.81,2.35,2.2
CCGATTAACATCAAATTTCCCCATGATGTTAATCGGGTCTTGATTCGCTTGACGCTGCTG,7.86,9.05,10.8,9.42,4.87,7.31,6.68
CCGATTAACATCAGAAAATACCCTGATGTTAATCGGGTCTTGATTCGCTTGACGCTGCTG,5.86,8.27,7.72,1.93,6.76,7.37,6.32
CCGATTAACATCACCGGGAATTCTGATGTTAATCGGGTCTTGATTCGCTTGACGCTGCTG,4.62,5.1,4.74,5.5,4.57,4.34,4.01
CCGATTAACATCAACAAATTCCCTGATGTTAATCGGGTCTTGATTCGCTTGACGCTGCTG,3.83,5.69,6.87,4.16,5.03,4.44,4.56
CCGATTAACATCAGGGGAAGTCATGATGTTAATCGGGTCTTGATTCGCTTGACGCTGCTG,5.98,7.2,7.6,4.69,6.43,6.01,5.27
CCGATTAACATCAAAAATCCCAATGATGTTAATCGGGTCTTGATTCGCTTGACGCTGCTG,2.79,3.4,2.4,1.58,6.98,3.37,3.32
CCGATTAACATCAGGGGAACACCTGATGTTAATCGGGTCTTGATTCGCTTGACGCTGCTG,6.84,6.62,6.14,5.77,9.19,7.92,4.87
CCGATTAACATCAGGGAAAGCCCTGATGTTAATCGGGTCTTGATTCGCTTGACGCTGCTG,6.37,8.76,4.62,1.84,7.96,8.88,4.93
CCGATTAACATCAGGCATTCCCCTGATGTTAATCGGGTCTTGATTCGCTTGACGCTGCTG,6.9,8.51,7.12,3.19,7.67,7.93,5.74
